# Shown are actives, neighbours in structure and some others; about 1.1% of the full set was active somewhere.
# TRPV1 agonist: HTS Assay for Compounds that Act as Agonists of the Vanilloid Receptor 1; TRPV1-expressing cells, Fluo-8 calcium influx, agonist mode; activation, % at 8.33 µM; 320,000 tested, 0.19% active; Transient receptor potential cation channel subfamily V member 1 (Homo sapiens), Q8NER1; in the data active = activation above about 80%; inconclusive = between about 30% and that limit; also: 0% is about no effect
#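 Cells expressing TRPV1 were dye-loaded with Fluo-8 and read kinetically: 10 s baseline, 3 min after compound (agonist portion), then 2 min after EC20 capsaicin (allosteric enhancer portion). Calcium-bound dye fluorescence at 480/520 nm.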
# gsp antagonist: qHTS for Antagonists of gsp, the Etiologic Mutation Responsible for Fibrous Dysplasia/McCune-Albright Syndrome: qHTS | gsp-mutant cells, cAMP HTRF, 30 min | 340,000 tested, 0.4% active | Potency, µM (highest dose often 76.9 µM), without a hit: top-dose activity change, negative = inhibition, actives largely listed as inhibitors; calls by dose curve; cell line not stated here;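 also: intracellular cAMP measured with PDE inhibitor Ro 20-1724 present during compound exposure; potency is read from the fitted curve at half-maximal effect; % is scaled to controls: 0 for no effect and ±100 for the full control effect; nearly all actives have a fitted effect of over 65% in size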
#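 G418-selected cells were plated in DMEM/10% FBS for 16-24 h at 37C, then treated with compounds plus the PDE inhibitor […] (300 uM solution added) for 30 min at 37C. Intracellular cAMP was measured by HTRF after 30 min lysis at room temperature.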
# RXFP1 antag: qHTS Assay for Antagonists of the Relaxin Receptor RXFP1; activity change, negative = inhibition, % at 57.5 µM; HEK293-RXFP1, relaxin-stimulated cAMP HTRF, 30 min; hits give low values; 350,000 tested, 0.59% active; Relaxin receptor 1 (Homo sapiens), Q9HBX9;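 active = activity change of -60% or lower, but not beyond a set lower limit; inconclusive = change between -60% and -40%, or beyond the set limit; inactive = change above -40%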; also: % is scaled to controls: 0 for no effect and ±100 for the full control effect
# Target sequence (Q9HBX9 whole entry, looked up): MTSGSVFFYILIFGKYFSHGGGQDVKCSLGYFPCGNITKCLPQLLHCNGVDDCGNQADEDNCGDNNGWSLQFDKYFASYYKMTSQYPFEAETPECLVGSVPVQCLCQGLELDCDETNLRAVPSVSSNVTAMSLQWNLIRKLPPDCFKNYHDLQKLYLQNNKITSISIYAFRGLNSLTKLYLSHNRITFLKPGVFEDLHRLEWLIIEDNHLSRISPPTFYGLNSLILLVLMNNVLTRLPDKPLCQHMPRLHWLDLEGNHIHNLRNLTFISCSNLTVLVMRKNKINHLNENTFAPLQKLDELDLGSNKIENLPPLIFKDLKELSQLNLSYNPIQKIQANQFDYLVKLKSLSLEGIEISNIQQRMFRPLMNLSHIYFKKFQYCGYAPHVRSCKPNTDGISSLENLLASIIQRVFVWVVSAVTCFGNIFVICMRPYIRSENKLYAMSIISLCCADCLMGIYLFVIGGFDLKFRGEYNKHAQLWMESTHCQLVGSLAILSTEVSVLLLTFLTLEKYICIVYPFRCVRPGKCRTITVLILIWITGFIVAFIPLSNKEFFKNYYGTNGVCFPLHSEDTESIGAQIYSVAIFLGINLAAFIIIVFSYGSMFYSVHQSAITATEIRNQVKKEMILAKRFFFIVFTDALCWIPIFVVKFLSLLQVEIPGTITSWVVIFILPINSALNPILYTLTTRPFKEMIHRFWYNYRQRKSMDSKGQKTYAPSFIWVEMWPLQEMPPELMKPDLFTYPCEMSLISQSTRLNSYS
# RXFP1 agonist: qHTS Assay for Agonists of the Relaxin Receptor RXFP1 | Relaxin receptor 1 (Homo sapiens), Q9HBX9 | 370,000 tested, 0.3% active | Potency, µM (top dose mostly 57.5 µM), for the others: top-dose activation, usual class: activators | AID 2676, 2010 | HEK293T-RXFP1 cAMP TR-FRET, 30 min; response scale: percent of porcine relaxin response, buffer zero; active = well fitted activation curve with a large enough effect; inconclusive = small, poorly fitted or top-dose-only effect; also: potency is read from the fitted curve at half-maximal effect; % is scaled to controls: 0 for no effect and ±100 for the full control effect; nearly all actives have a fitted effect of over 60% in size
#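 Agonist response is measured as cAMP accumulation in an RXFP1-transfected HEK293T line under PDE4 inhibition. Values are scaled between buffer-only and 29 nM porcine relaxin, and EC50s come from standard Hill equation fits.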
# TRPV1 PAM: HTS Assay for Compounds that Act as Potentiators of the Vanilloid Receptor 1; Transient receptor potential cation channel subfamily V member 1 (Homo sapiens), Q8NER1; TRPV1-expressing cells, Fluo-8 calcium influx, capsaicin EC20 potentiation; potentiation, % at 8.33 µM; 320,000 tested, 0.02% active; AID 540277, 2011; in the data active = potentiation above about 80%; inconclusive = between about 30% and that limit; also: 0% is about no effect
#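 TRPV1-expressing cells were cultured overnight at 35.5C and loaded with Fluo-8 calcium dye for 40 to 90 min at room temperature. After a 10 s baseline, compound was added and calcium influx was read kinetically for 3 min (ex 480/em 520 nm).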
# gsp agonist: qHTS for Agonist of gsp, the Etiologic Mutation Responsible for Fibrous Dysplasia/McCune-Albright Syndrome: qHTS. Potency, µM (series often up to 76.9 µM), for inactives: at the highest dose activation (cAMP increase), actives largely listed as activators. 340,000 tested, 0.13% active. gsp mutant cells, cAMP HTRF, 30 min; active = well fitted activation curve with a large enough effect; inconclusive = small, poorly fitted or top-dose-only effect, or another doubt; inactive = no such curve, though single readings can be large or run the other way; cell line not stated here;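 also: phosphodiesterase inhibitor Ro 20-1724 added with compounds to block cAMP breakdown; potency is read from the fitted curve at half-maximal effect; nearly all actives have a fitted effect of over 60% in size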
#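 Cells in DMEM/10% FBS with G418 were pretreated with compounds in DMSO plus […] (300 uM stock) for 30 min at 37C. cAMP was measured by HTRF (cAMP-d2 plus anti-cAMP antibody-K) after 30 min at room temperature.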
# The depositor's hits bear a star; ? = inconclusive; · = not tested or not shown; [ ] = dose if it differs, or a comment.
SMILES,TRPV1 agonist,gsp antagonist,RXFP1 antag,RXFP1 agonist,TRPV1 PAM,gsp agonist
COc1cc(/C=C(\C#N)c2nc3ccc(C)cc3[nH]2)cc([N+](=O)[O-])c1O,0,25µM*,-19,-3%,3,-35%
Cc1cccc(NC(=O)c2cccc(NC(=O)Cc3cccs3)c2)c1,6,-12%,-107*,0%,13,19%
CCN(CC)c1ccc(N=Cc2ccc([N+](=O)[O-])o2)cc1,0,?,-67*,-5%,23,-21%
O=C(c1cc(COc2ccc(F)cc2Cl)on1)N1CCC(c2ccncc2)CC1,86*,-12%,-16,1%,5,0%[15.4 µM]
COC(=O)c1sc(NC(=O)c2c(OC)cccc2OC)c(C#N)c1C,-5,46%,0,?,10,28µM*
COc1cc2c(cc1OC)C(COc1ccc3c(C)cc(=O)oc3c1)N(C(=O)Cc1ccc(F)cc1)CC2 (stereo not given),·,·,-9,0%,·,·
COc1ccc(Br)cc1-c1nc(CCl)cs1,0,6%,6,18µM*,-16,?
CC1CCCC(NC(=O)C2CCN(S(=O)(=O)N3CCCCC3)CC2)C1C (stereo not given),10,-4%,2,-1%,-5,0%
CCc1noc(C)c1C(=O)OCC(=O)Nc1nc(-c2ccc(F)c(F)c2)cs1,-1,40µM*,-13,0%,1,8%
COc1ccccc1C(=O)NC(=O)COC(=O)c1ccc(C)o1,-1,5%,-3,1%,6,-15%[15.4 µM]
Cc1ccc([N+](=O)[O-])cc1NC(=O)c1c(-c2ccccc2)noc1C,8,5%,-1,1%,-7,10%[15.4 µM]
Nc1ccc(-c2c3ccc(=O)cc-3oc3cc(O)ccc23)cc1C(=O)O,93*,-7%,-23,0%,-21,21%
O=C(CCN1C(=O)c2ccccc2S1(=O)=O)N1CCN(c2ccccc2F)CC1,2,-3%,-112*,-1%,-1,0%[15.4 µM]
O=C(O)c1ccc2c3c(cccc13)C(=O)N(c1ccccc1)C2=O,2,1%,-5,5%,0,31%
Cc1ccc(/C=C/C(=O)NCc2ccncc2)cc1,?,4%,-24,-4%,-4,-37%
CC(C)Oc1ccc(NC(=O)c2ccncc2)cc1,86*,-5%,-8,1%,-19,-18%
CCC(=O)Nc1ccc(C(=O)COC(=O)c2sc(C)nc2C)cc1,-3,-1%,9,-3%,2,-7%[15.4 µM]
Cc1ccc(-c2nn(-c3ccccc3)cc2/C=N/n2c(-c3cccs3)n[nH]c2=S)cc1,1,?,-96*,2%,-8,-5%[15.4 µM]
COc1cc(/C=C/C(=O)Nc2ccc3[nH]c(=O)[nH]c3c2)cc(OC)c1OC,-14,-4%,-6,1%,-1,9%[15.4 µM]
O=[N+]([O-])c1ccc(N=Nc2ccc(O)c3ccccc23)cc1,·,25µM*,?,·,·,16%
O=C1CSC(=S)N1N=Cc1ccc(OCc2ccccc2)cc1,·,·,-6,·,·,?
Cc1ccc(NC(=S)N/N=C2/CCCCc3ccccc32)cc1,-2,?,-61*,-1%,15,-15%
COc1ccc(CC(=O)N2CCN(c3ccccn3)CC2)cc1OC,1,-3%,2,2%,3,-4%
CC(CC(=O)Nc1ccc(S(=O)(=O)Nc2ncccn2)cc1)c1ccccc1 (stereo not given),0,0%,-4,2%,-6,-5%[15.4 µM]
CC1=C(C(=O)Nc2ccccc2)C(c2ccncc2)n2nc(SCc3ccccc3F)nc2N1 (stereo not given),·,·,·,6%,·,·
Cc1ccc(C)c(N(C(=O)c2snc(C(N)=O)c2N)C(C(=O)NCC2CCCO2)c2ccc(C)o2)c1 (stereo not given),4,-15%,-87*,1%,10,-6%[15.4 µM]
